About 8,800 targets were measured; listed, in parts, are those with a hit and a random draw of the rest. About 0.5% of all pairs of compound and target were hits.
Experiments:
Assay in all cases: log2 fold change, soluble protein after heating vs DMSO (PISA); higher = thermal stabilisation; K562 lysate, 10 uM; active = over 0.2 and 3.5 SD of the protein, either way, in both replicates (recomputed)
[1] = compound: CS(=O)(=O)CCNCc1ccc(-c2ccc3ncnc(Nc4ccc(OCc5cccc(F)c5)c(Cl)c4)c3c2)o1 [lapatinib]
How it was run: (§1)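 Pellets of K562 cells were dounce-homogenised in PBS pH 7.4 with 1 mM MgCl2, and the crude extract was held at 1 mg/mL protein for a 30 min treatment with 10 μM compound. Aliquots were heated for 3 min over 48°C-58°C and pooled before NP-40 was added to 0.5% at 4°C. The supernatant from 21,000xg for 90 min was quantified by TMTpro 16plex LC-MS/MS with channel sums equalised. Values are reported from duplicates as log-two fold change in thermal stability relative to solvent controls.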

[2] = compound: CS(=O)(=O)N1CCN(Cc2cc3nc(-c4cccc5[nH]ncc45)nc(N4CCOCC4)c3s2)CC1 [pictilisib]
How it was run: as §1

[3] = compound: C[C@@H](Oc1cc(-c2cnn(C3CCNCC3)c2)cnc1N)c1c(Cl)ccc(F)c1Cl [crizotinib]
How it was run: as §1

[4] = compound: C[C@H](C1=CC=C(C=C1)C(=O)NC2=C3C=CNC3=NC=C2)N
How it was run: as §1

[5] = compound: C[C@H](Nc1ncnc2nc[nH]c12)c1cc2cccc(Cl)c2c(=O)n1-c1ccccc1 [duvelisib]
How it was run: as §1

[6] = compound: Cc1cc(Nc2cc(CN3CCOCC3)c3nc(C)c(Cc4ccc(Cl)cc4F)n3n2)n[nH]1 [gandotinib]
How it was run: as §1

[7] = compound: Cc1cc(Nc2cc(N3CCN(C)CC3)nc(Sc3ccc(NC(=O)C4CC4)cc3)n2)n[nH]1 [tozasertib]
How it was run: as §1

[8] = compound: Cc1ccc(-n2nc(C(C)(C)C)cc2NC(=O)Nc2ccc(OCCN3CCOCC3)c3ccccc23)cc1 [doramapimod]
How it was run: as §1

[9] = compound: Cc1ccc(NC(=O)c2ccc(CN3CC[C@H](N(C)C)C3)c(C(F)(F)F)c2)cc1Nc1nccc(-c2cncnc2)n1 [bafetinib]
How it was run: as §1

[10] = compound: Cc1cccc(CC(=O)N2CCc3c2ccc(-c2cn(C)c4ncnc(N)c24)c3F)n1
How it was run: as §1

[11] = compound: Cc1cn(-c2cc(NC(=O)c3ccc(C)c(Nc4nccc(-c5cccnc5)n4)c3)cc(C(F)(F)F)c2)cn1 [nilotinib]
How it was run: as §1

[12] = compound: Cc1nc(Nc2n[nH]c3c2CN(C(=O)N[C@H](CN(C)C)c2ccccc2)C3(C)C)c2sccc2n1
How it was run: as §1

[13] = compound: Cc1nc(Nc2ncc(C(=O)Nc3c(C)cccc3Cl)s2)cc(N2CCN(CCO)CC2)n1 [dasatinib]
How it was run: as §1

[14] = compound: Cc1ncc(-c2ccnc(Nc3ccc(S(C)(=O)=O)cc3)n2)n1C(C)C
How it was run: as §1

[15] = compound: Cn1cc(-c2ccc3c(c2)CCN3C(=O)Cc2cccc(C(F)(F)F)c2)c2c(N)ncnc21
How it was run: as §1

[16] = compound: Cn1cc(CNCC2CCN(c3ncc(C(=O)NO)cn3)CC2)c2ccccc21 [quisinostat]
How it was run: as §1

[17] = compound: Cn1cncc1[C@@](N)(c1ccc(Cl)cc1)c1ccc2c(c1)c(-c1cccc(Cl)c1)cc(=O)n2C [tipifarnib]
How it was run: as §1

[18] = compound: NC(=O)Nc1cc(-c2cccc(F)c2)sc1C(=O)N[C@H]1CCCNC1
How it was run: as §1

[19] = compound: NC(=O)c1cnc(N[C@@H]2CCCC[C@@H]2N)nc1Nc1cccc(-n2nccn2)c1
How it was run: as §1

[20] = compound: NC1(c2ccc(-c3nc4ccn5c(=O)[nH]nc5c4cc3-c3ccccc3)cc2)CCC1
How it was run: as §1

Measured: log2 fold change

UBR1 (UniProt Q8IWV7)
inactive: [1] -0.018 | [2] -0.035 | [3] -0.082 | [4] -0.046 | [5] 0.01 | [6] -0.081 | [7] 0 | [8] 0.039 | [9] -0.065 | [10] 0.032 | [11] -0.022 | [12] 0.01 | [13] -0.012 | [14] 0.013 | [15] 0.046 | [16] -0.093 | [17] 0.007 | [18] 0.021 | [19] -0.006 | [20] -0.021

TNIK isoform 4 (UniProt Q9UKE5)
inactive: [1] -0.017 | [2] 0.012 | [3] -0.055 | [4] 0.038 | [5] 0.004 | [6] 0.153 | [7] 0.098 | [8] 0.205 | [9] -0.007 | [10] -0.04 | [11] -0.019 | [12] 0.087 | [13] 0.203 | [14] 0.11 | [15] -0.011 | [16] -0.198 | [17] -0.022 | [19] 0.08 | [20] -0.021
active: [18] 0.483

TUBGCP5 (UniProt Q96RT8)
inactive: [1] 0.11 | [2] 0.037 | [3] -0.064 | [4] -0.044 | [5] 0.103 | [6] -0.009 | [7] 0.113 | [8] 0.044 | [9] -0.121 | [10] 0.101 | [11] 0.024 | [12] 0.04 | [13] 0.119 | [14] 0.048 | [15] -0.094 | [16] 0.203 | [17] 0.012 | [18] 0.077
active: [19] -0.68

TTLL12 (UniProt Q14166)
Sequence of UniProt Q14166 (Q14166 whole entry, looked up): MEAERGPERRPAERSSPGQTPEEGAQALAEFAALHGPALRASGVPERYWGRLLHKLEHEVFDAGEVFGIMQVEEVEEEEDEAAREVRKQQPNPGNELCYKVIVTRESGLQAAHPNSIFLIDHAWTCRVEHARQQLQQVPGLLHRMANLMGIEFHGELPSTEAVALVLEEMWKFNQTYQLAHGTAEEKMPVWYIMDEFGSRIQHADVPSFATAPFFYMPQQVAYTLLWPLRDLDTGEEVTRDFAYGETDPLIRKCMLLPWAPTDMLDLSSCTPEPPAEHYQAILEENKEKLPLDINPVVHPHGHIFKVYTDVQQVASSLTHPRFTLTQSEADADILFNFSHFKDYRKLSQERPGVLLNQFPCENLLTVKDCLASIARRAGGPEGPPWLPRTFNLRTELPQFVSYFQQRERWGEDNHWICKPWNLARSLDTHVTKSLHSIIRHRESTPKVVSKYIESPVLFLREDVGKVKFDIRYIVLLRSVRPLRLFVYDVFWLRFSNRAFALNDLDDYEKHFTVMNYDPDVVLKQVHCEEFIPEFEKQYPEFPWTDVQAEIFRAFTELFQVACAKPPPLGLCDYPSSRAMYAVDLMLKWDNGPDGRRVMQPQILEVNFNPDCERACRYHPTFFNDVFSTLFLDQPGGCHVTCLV
inactive: [1] -0.002 | [2] -0.02 | [3] -0.039 | [4] 0.014 | [5] 0.015 | [6] -0.091 | [7] 0.023 | [8] 0.016 | [9] -0.004 | [10] 0.014 | [11] 0.015 | [12] -0.012 | [13] -0.028 | [14] -0.027 | [15] -0.006 | [16] -0.015 | [17] 0.008 | [18] 0.067 | [19] 0.001 | [20] -0.013

TIMELESS (UniProt Q9UNS1)
inactive: [1] 0.017 | [2] -0.017 | [3] -0.077 | [4] -0.042 | [5] -0.029 | [6] -0.12 | [7] -0.026 | [8] -0.02 | [9] -0.082 | [10] 0.032 | [11] 0.018 | [12] -0.039 | [13] -0.082 | [14] 0.024 | [15] 0.005 | [16] -0.137 | [17] -0.052 | [18] 0.045 | [19] 0.029 | [20] -0.035

TMPO (UniProt P42166)
Sequence of UniProt P42166 (P42166 whole entry, looked up): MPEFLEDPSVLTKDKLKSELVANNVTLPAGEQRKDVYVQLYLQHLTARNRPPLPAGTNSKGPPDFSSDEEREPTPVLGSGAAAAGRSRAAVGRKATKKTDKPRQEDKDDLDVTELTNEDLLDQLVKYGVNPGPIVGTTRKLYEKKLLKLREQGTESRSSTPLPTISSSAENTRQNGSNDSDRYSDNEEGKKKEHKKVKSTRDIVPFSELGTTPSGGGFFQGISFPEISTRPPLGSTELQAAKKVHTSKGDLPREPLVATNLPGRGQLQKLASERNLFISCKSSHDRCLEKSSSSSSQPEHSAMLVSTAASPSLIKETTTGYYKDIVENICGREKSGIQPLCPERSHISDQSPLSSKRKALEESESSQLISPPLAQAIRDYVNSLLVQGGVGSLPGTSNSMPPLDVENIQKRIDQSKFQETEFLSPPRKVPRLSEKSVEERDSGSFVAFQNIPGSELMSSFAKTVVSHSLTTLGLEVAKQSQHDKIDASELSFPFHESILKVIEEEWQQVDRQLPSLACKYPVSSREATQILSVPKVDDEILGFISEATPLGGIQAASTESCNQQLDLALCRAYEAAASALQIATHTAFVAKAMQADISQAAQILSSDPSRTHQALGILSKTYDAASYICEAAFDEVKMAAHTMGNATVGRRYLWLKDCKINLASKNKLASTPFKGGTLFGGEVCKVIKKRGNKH
inactive: [1] 0.018 | [2] -0.012 | [3] 0.016 | [4] -0.179 | [5] 0.023 | [6] -0.048 | [7] 0.016 | [8] -0.017 | [9] -0.021 | [10] 0.034 | [11] 0.05 | [12] -0.178 | [13] -0.069 | [14] -0.036 | [15] 0.029 | [16] -0.041 | [17] -0.018 | [18] 0.035 | [19] 0.031 | [20] -0.006

TIMM44 (UniProt O43615)
Sequence of UniProt O43615 (O43615 whole entry, looked up): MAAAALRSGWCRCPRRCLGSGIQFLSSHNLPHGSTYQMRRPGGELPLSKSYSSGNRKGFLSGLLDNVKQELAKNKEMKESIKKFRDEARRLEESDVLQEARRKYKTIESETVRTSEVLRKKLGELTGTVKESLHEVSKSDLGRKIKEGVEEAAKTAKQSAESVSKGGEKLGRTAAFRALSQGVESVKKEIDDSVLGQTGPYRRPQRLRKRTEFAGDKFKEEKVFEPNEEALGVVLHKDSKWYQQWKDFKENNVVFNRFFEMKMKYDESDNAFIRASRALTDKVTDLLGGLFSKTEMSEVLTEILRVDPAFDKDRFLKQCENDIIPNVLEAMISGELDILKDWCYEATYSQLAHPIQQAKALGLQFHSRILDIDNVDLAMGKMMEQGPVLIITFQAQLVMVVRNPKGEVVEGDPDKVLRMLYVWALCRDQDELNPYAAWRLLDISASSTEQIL
inactive: [1] 0.04 | [2] 0.022 | [3] 0.055 | [4] 0.009 | [5] -0.003 | [6] 0.136 | [7] 0.019 | [8] 0.058 | [9] -0.067 | [10] 0.065 | [11] 0.082 | [12] -0.011 | [13] -0.087 | [14] 0.023 | [15] -0.028 | [16] 0.003 | [17] -0.108 | [18] -0.058 | [19] 0 | [20] -0.031

TGFBRAP1 (UniProt Q8WUH2)
inactive: [1] -0.029 | [2] -0.021 | [3] -0.034 | [4] -0.001 | [5] -0.03 | [6] -0.138 | [7] 0.052 | [8] 0.028 | [9] -0.056 | [10] -0.007 | [11] 0.005 | [12] -0.043 | [13] -0.048 | [14] -0.015 | [15] 0.06 | [16] -0.076 | [17] 0.004 | [18] 0.029 | [19] 0.009 | [20] 0.04

TMEM164 (UniProt Q5U3C3)
Sequence of UniProt Q5U3C3 (Q5U3C3 whole entry, looked up): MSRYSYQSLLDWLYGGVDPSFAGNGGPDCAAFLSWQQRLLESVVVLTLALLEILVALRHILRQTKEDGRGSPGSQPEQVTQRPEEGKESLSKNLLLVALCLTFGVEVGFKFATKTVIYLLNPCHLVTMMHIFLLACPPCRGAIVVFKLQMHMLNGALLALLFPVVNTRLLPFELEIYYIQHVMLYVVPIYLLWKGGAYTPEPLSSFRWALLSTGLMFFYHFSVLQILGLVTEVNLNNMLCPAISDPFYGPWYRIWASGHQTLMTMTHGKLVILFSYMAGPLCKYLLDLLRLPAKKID
active: [4] -0.789
inactive: [1] -0.166 | [2] 0.186 | [3] -0.03 | [5] 0.131 | [6] 0.27 | [7] -0.091 | [8] -0.173 | [9] -0.05 | [10] 0.512 | [11] 0.06 | [12] -0.009 | [13] -0.087 | [14] 0.162 | [15] -0.041 | [16] -0.404 | [17] -0.055 | [18] 0.1 | [19] 0.083 | [20] -0.036

UBE2D1 (UniProt P51668)
Sequence of UniProt P51668 (P51668 whole entry, looked up): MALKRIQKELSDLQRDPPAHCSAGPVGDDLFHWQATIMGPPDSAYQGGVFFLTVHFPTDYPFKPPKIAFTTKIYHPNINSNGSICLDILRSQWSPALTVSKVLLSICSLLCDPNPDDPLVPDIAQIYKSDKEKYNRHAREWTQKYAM
active: [11] 0.259
inactive: [1] 0.052 | [2] 0.043 | [3] 0.01 | [4] -0.012 | [5] 0.031 | [6] -0.047 | [7] 0.081 | [8] 0.038 | [9] -0.058 | [10] -0.033 | [12] -0.093 | [13] -0.1 | [14] -0.064 | [15] 0.033 | [16] 0.108 | [17] -0.065 | [18] -0.06 | [19] -0.066 | [20] 0.029

TPM1 isoform 4 (UniProt P09493)
Sequence of UniProt P09493 (P09493 whole entry, looked up): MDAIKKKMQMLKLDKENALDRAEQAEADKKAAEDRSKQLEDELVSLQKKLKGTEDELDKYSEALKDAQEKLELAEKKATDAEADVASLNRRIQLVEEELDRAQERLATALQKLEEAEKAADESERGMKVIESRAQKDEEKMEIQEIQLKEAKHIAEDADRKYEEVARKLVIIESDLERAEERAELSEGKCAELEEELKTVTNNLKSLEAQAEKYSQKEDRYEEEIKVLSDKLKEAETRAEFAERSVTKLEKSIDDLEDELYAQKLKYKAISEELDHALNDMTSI
inactive: [1] 0.032 | [2] -0.051 | [3] 0.001 | [4] 0.061 | [5] -0.029 | [6] -0.142 | [7] 0.013 | [8] 0.012 | [9] 0.011 | [10] -0.142 | [11] 0.02 | [12] 0 | [13] 0.004 | [14] -0.031 | [15] 0.004 | [16] 0.023 | [17] -0.008 | [18] -0.016 | [19] -0.018 | [20] -0.019

TPP2 (UniProt Q5VZU9)
inactive: [1] -0.023 | [2] 0.069 | [3] -0.057 | [5] 0.02 | [6] 0.104 | [7] -0.087 | [8] -0.029 | [9] -0.044 | [10] 0.137 | [11] 0.066 | [12] 0.035 | [13] -0.194 | [14] -0.015 | [15] 0.036 | [16] 0.084 | [17] -0.001 | [18] 0.107 | [19] -0.006 | [20] -0.039
active: [4] -0.309

TCP11L1 (UniProt Q9NUJ3)
Sequence of UniProt Q9NUJ3 (Q9NUJ3 whole entry, looked up): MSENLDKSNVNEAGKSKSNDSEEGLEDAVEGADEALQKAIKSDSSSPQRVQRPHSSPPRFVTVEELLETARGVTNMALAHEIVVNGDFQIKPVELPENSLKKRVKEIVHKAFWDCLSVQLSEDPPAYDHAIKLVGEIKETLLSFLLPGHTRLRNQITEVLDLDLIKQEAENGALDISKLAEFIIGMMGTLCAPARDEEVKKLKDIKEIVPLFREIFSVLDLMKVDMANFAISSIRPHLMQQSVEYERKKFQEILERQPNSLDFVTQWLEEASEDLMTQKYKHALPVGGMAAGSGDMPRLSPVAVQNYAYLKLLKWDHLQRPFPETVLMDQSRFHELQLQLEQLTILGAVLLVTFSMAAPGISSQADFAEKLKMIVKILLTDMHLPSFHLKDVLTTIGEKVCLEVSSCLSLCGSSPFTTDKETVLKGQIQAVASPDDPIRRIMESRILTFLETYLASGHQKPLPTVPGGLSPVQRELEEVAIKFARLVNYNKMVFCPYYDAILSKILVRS
inactive: [1] -0.008 | [2] -0.028 | [3] -0.022 | [4] -0.204 | [5] -0.024 | [6] 0.066 | [7] -0.069 | [8] -0.017 | [9] -0.007 | [10] 0.146 | [11] 0.062 | [12] -0.114 | [13] -0.034 | [14] -0.035 | [15] 0.01 | [16] -0.055 | [17] -0.003 | [18] 0.051 | [19] -0.022 | [20] 0.028

TRAPPC9 isoform 2 (UniProt Q96Q05)
Sequence of UniProt Q96Q05 (Q96Q05 whole entry, looked up): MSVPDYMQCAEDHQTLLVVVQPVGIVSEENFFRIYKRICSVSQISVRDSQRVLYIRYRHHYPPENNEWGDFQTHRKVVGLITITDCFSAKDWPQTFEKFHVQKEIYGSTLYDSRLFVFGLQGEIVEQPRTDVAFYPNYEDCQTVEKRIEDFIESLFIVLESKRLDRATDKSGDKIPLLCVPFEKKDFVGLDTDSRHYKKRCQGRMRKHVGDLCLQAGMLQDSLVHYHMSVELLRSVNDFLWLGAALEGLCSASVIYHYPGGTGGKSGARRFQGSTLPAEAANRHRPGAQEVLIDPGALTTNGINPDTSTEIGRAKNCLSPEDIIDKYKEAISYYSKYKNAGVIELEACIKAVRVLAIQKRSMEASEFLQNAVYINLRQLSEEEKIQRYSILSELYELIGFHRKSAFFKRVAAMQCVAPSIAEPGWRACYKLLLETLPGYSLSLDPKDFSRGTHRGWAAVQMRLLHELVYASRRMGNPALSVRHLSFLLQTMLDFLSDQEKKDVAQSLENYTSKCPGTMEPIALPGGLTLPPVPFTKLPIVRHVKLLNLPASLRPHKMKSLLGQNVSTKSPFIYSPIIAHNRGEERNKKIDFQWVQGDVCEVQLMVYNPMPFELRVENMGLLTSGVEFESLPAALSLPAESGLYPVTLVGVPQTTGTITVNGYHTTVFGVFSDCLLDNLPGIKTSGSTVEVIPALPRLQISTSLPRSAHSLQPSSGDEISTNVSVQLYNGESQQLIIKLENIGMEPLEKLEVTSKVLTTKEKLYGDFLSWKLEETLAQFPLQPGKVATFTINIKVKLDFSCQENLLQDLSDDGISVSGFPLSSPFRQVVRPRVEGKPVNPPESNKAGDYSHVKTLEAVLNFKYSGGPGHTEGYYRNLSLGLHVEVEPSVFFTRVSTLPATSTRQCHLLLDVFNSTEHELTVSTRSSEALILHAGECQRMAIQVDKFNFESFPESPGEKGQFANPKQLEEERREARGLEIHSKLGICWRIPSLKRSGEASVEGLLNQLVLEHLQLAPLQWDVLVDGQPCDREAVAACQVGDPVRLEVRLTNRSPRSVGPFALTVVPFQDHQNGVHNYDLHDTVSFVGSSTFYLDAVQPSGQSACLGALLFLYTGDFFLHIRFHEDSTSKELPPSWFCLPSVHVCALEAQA
inactive: [1] -0.02 | [2] 0.012 | [3] -0.084 | [4] -0.053 | [5] -0.038 | [6] -0.037 | [7] 0.037 | [8] 0.029 | [9] -0.026 | [10] 0.021 | [11] 0.034 | [12] 0.005 | [13] -0.051 | [14] -0.011 | [15] 0.068 | [16] -0.07 | [17] 0.026 | [18] 0 | [19] -0.011 | [20] -0.073

UFSP2 (UniProt Q9NUQ7)
Sequence of UniProt Q9NUQ7 (Q9NUQ7 whole entry, looked up): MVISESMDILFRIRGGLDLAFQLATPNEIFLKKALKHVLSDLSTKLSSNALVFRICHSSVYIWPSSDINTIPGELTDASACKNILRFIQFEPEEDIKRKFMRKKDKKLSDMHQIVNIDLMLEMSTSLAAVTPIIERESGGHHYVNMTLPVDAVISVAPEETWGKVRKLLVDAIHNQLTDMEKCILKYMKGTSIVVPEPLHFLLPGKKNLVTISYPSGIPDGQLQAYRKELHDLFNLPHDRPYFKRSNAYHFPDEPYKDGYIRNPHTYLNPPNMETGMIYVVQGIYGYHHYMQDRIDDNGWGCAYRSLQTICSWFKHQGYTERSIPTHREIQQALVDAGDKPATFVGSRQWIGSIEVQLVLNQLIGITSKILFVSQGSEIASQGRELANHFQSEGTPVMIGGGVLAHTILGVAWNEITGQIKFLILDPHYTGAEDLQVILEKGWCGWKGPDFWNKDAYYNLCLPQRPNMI
inactive: [1] -0.02 | [2] -0.008 | [3] -0.022 | [4] -0.012 | [5] 0.009 | [6] -0.004 | [7] 0.017 | [8] 0.002 | [9] -0.028 | [10] 0.017 | [11] -0.004 | [12] -0.015 | [13] 0.007 | [14] -0.038 | [15] -0.002 | [16] 0.004 | [17] -0.001 | [18] 0.016 | [19] 0.002 | [20] -0.035

THOC5 (UniProt Q13769)
inactive: [1] -0.036 | [2] -0.007 | [3] -0.011 | [4] -0.024 | [5] -0.009 | [6] -0.021 | [7] -0.01 | [8] 0.02 | [9] -0.009 | [10] 0.035 | [11] -0.035 | [12] 0.006 | [13] -0.014 | [14] -0.036 | [15] 0.029 | [16] -0.006 | [17] -0.019 | [18] 0.021 | [19] 0.009 | [20] -0.01
